# In PubChem BioAssay (EPA / NIEHS):
# Records with an inconclusive call do not appear. Calls of active or inactive are those of the source. How the source made its calls, unless noted: active means hit-call score of the fitted dose curve at least 0.9, where 1 is the maximum; inconclusive means response in the unintended direction; inactive means score below 0.9.
# Assays:
# [1] = Tanguay_ZF_120hpf_JAW_legacy: (Legacy) Oregon State University Tanguay Lab 120 Hour Post-fertilization zebrafish Assay for Jaw Malformation (AID 2283638);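 on AC50: active means more embryos with jaw malformation than DMSO controls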
# Outline: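 Steps: dechorionate 4 hpf embryos (pronase); plate 1/well at 6 hpf; add test chemical, 0.64% DMSO final; seal, cover, hold at 28C statically to 120 hpf; score jaw defect presence/absence microscopically. Dead embryos not scored.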
# [2] = Tanguay_ZF_120hpf_OTIC_legacy: (Legacy) Oregon State University Tanguay Lab 120 Hour Post-fertilization zebrafish Assay for Otic Vesicle Malformation (AID 2283639)
# Outline: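 Statically exposed wild-type 5D zebrafish embryos, kept sealed and dark at 28C through 120 hours post fertilization, were examined by brightfield microscopy for otic vesicle defects. Responses were recorded as present or absent and analysed relative to DMSO.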
# [3] = Tanguay_ZF_120hpf_PE_legacy: (Legacy) Oregon State University Tanguay Lab 120 Hour Post-fertilization zebrafish Assay for Pericardial Edema (AID 2283640);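 on AC50: potency for increased incidence of pericardial edema versus DMSO baseline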
# Outline: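 Embryos from wild-type 5D adults were staged, then dosed in 0.64% DMSO. They were kept sealed in the dark at 28C until 120 hpf. Pericardial edema was then recorded as present or absent.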
# [4] = Tanguay_ZF_120hpf_PFIN_legacy: (Legacy) Oregon State University Tanguay Lab 120 Hour Post-fertilization zebrafish Assay for Pectoral Fin Malformation (AID 2283648);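 further: each larva judged yes or no for fin defect by brightfield with dead larvae skipped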
# Outline: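 Pectoral fin malformation was recorded as a binary endpoint at 120 hpf in wild-type Tropical 5D larvae, which had been dechorionated and exposed statically from 6 hpf at 28C in 0.64% DMSO. Dead embryos were excluded.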
# [5] = Tanguay_ZF_120hpf_CFIN_legacy: (Legacy) Oregon State University Tanguay Lab 120 Hour Post-fertilization zebrafish Assay for Caudal Fin Malformation (AID 2283649)
# Outline: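 Binary presence or absence of caudal fin malformation at 120 hpf, read by brightfield microscopy, with DMSO as baseline. Larvae came from 5D wild-type embryos exposed statically from 6 hpf at 28C after pronase dechorionation.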
# [6] = Tanguay_ZF_120hpf_CIRC_legacy: (Legacy) Oregon State University Tanguay Lab 120 Hour Post-fertilization zebrafish Assay for Circulatory Malformation (AID 2283651)
# Outline: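 Embryos are dechorionated at 4 hpf, plated one per well at 6 hpf, then held under static exposure at 28C until 120 hpf. Malformations are recorded as binary calls; mortality excludes other endpoints.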
# [7] = Tanguay_ZF_120hpf_SOMI_legacy: (Legacy) Oregon State University Tanguay Lab 120 Hour Post-fertilization zebrafish Assay for Somite Malformation (AID 2283647)
# Outline: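 Read-out: presence or absence of somite malformation in 120 hpf larvae, gain-of-signal relative to DMSO baseline. Embryos lacked chorion (pronase, 4 hpf) and were exposed statically from 6 hpf at 28C; dead larvae not scored.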
# [8] = Tanguay_ZF_120hpf_PIG_legacy: (Legacy) Oregon State University Tanguay Lab 120 Hour Post-fertilization zebrafish Assay for Pigmentation Malformation (AID 2283650)
# Outline: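 Pigment malformation recorded as a binary call at 120 hpf in zebrafish (Tropical 5D) exposed singly from 6 hpf after pronase dechorionation. Static, sealed, 28C exposure, 0.64% DMSO; mortality excludes scoring; positive-direction fit against DMSO.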
# [9] = Tanguay_ZF_120hpf_BRAI_legacy: (Legacy) Oregon State University Tanguay Lab 120 Hour Post-fertilization zebrafish Assay for Brain Malformation (AID 2283641)
# Outline: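 Wild-type 5D larvae, static waterborne exposure to 120 hpf, 28C, 0.64% v/v DMSO. Brightfield scoring of brain defects, binary; dead embryos excluded. Positive ctrl 5uM trimethyltin chloride.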
# [10] = read-out: kallikrein-3 (KLK3), KLK3 (gene 354); experiment: LTEA_HepaRG_KLK3: Life Technologies and Expression Analysis (LTEA) Assay for kallikrein-3 (KLK3) using HepaRG (AID 2283652; active means hit-call score of the fitted dose curve at least 0.9, where 1 is the maximum; inactive means score below 0.9); details: mRNA level, 48 h; actives raise or lower the signal
# Outline: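 KLK3 transcript levels were measured by TaqMan qRT-PCR with normalisation to three housekeeping genes. HepaRG cultures received chemicals for 48 h at up to 100 uM (half-log, 8 points, 0.5% DMSO vehicle), fitted in both directions against DMSO.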
smiles,measurement,setting,value
CCCCN(CC)c1c([N+](=O)[O-])cc(C(F)(F)F)cc1[N+](=O)[O-],outcome,[1],inactive
same,outcome,[2],inactive
same,outcome,[3],inactive
same,outcome,[4],inactive
same,outcome,[5],inactive
same,outcome,[6],inactive
CCCSP(=O)(OCC)SCCC,outcome,[1],inactive
same,outcome,[2],inactive
same,outcome,[3],inactive
same,outcome,[7],inactive
same,outcome,[4],inactive
same,outcome,[5],inactive
same,outcome,[8],inactive
same,outcome,[6],inactive
N#CSCSC#N,outcome,[2],inactive
same,outcome,[3],inactive
same,outcome,[7],inactive
same,outcome,[4],inactive
same,outcome,[5],inactive
same,outcome,[6],inactive
CCc1cccc(C)c1N(C(=O)CCl)C(C)COC (stereo not drawn),outcome,[2],inactive
same,outcome,[3],inactive
same,outcome,[9],inactive
same,outcome,[7],inactive
same,outcome,[4],inactive
same,outcome,[5],inactive
same,outcome,[8],inactive
same,outcome,[6],inactive
S=C1NCCN1,outcome,[2],inactive
same,outcome,[3],inactive
same,outcome,[7],inactive
same,outcome,[5],inactive
same,outcome,[8],inactive
CCOP(=S)(OCC)Oc1cc(C)nc(C(C)C)n1,outcome,[2],inactive
same,outcome,[3],inactive
same,outcome,[4],inactive
same,outcome,[5],inactive
same,outcome,[8],inactive
same,outcome,[6],inactive
COc1cccc(C(=O)NN(C(=O)c2cc(C)cc(C)c2)C(C)(C)C)c1C,outcome,[1],inactive
same,outcome,[2],inactive
same,outcome,[3],inactive
same,outcome,[7],inactive
same,outcome,[4],inactive
same,outcome,[8],inactive
same,outcome,[6],inactive
CC(C)N(C(=O)SCC(Cl)=C(Cl)Cl)C(C)C,outcome,[2],inactive
same,outcome,[3],inactive
same,outcome,[7],inactive
same,outcome,[4],inactive
same,outcome,[8],inactive
same,outcome,[6],inactive
CSc1nc(NC(C)C)nc(NC(C)C)n1,outcome,[1],inactive
same,outcome,[2],inactive
same,outcome,[3],inactive
same,outcome,[7],inactive
same,outcome,[4],inactive
same,outcome,[5],inactive
same,outcome,[8],inactive
same,outcome,[6],inactive
CC(C)=CC1C(C(=O)OCN2C(=O)C3=C(CCCC3)C2=O)C1(C)C (stereo not drawn),outcome,[1],inactive
same,outcome,[3],inactive
same,outcome,[7],inactive
same,outcome,[4],inactive
same,outcome,[5],inactive
same,outcome,[6],inactive
CCc1cnc(C2=NC(C)(C(C)C)C(=O)N2)c(C(=O)O)c1 (stereo not drawn),outcome,[1],inactive
same,outcome,[2],inactive
same,outcome,[3],inactive
same,outcome,[7],inactive
same,outcome,[4],inactive
same,outcome,[5],inactive
same,outcome,[8],inactive
same,outcome,[6],inactive
COc1ccc(C(=CC(=O)N2CCOCC2)c2ccc(Cl)cc2)cc1OC,AC50,[1],43.7 µM (active)
same,AC50,[2],42.6 µM (active)
same,AC50,[3],34.2 µM (active)
same,outcome,[7],inactive
same,AC50,[4],45.5 µM (active)
same,AC50,[5],37.3 µM (active)
same,outcome,[8],inactive
same,outcome,[6],inactive
CCOC(=O)COc1cc(-c2nn(C)c(OC(F)F)c2Cl)c(F)cc1Cl,outcome,[1],inactive
same,outcome,[2],inactive
same,outcome,[7],inactive
same,outcome,[4],inactive
same,outcome,[5],inactive
same,outcome,[8],inactive
same,outcome,[6],inactive
CCCOc1nn(C(=O)NS(=O)(=O)c2ccccc2C(=O)OC)c(=O)n1C,outcome,[1],inactive
same,outcome,[2],inactive
same,outcome,[3],inactive
same,outcome,[5],inactive
CC(=NC#N)N(C)Cc1ccc(Cl)nc1,outcome,[1],inactive
same,outcome,[2],inactive
same,outcome,[7],inactive
same,outcome,[4],inactive
same,outcome,[5],inactive
same,outcome,[8],inactive
same,outcome,[6],inactive
CC1(C(=O)Nc2ccc(O)c(Cl)c2Cl)CCCCC1,outcome,[1],inactive
same,outcome,[3],inactive
same,outcome,[9],inactive
same,outcome,[7],inactive
same,outcome,[4],inactive
same,outcome,[5],inactive
same,outcome,[8],inactive
same,outcome,[6],inactive
same,outcome,[10],inactive
CCOP(=O)(SC(C)CC)N1CCSC1=O (stereo not drawn),outcome,[1],inactive
same,outcome,[2],inactive
same,outcome,[3],inactive
same,outcome,[4],inactive
same,outcome,[5],inactive
same,outcome,[8],inactive
same,outcome,[6],inactive
CNc1cnn(-c2cccc(C(F)(F)F)c2)c(=O)c1Cl,outcome,[1],inactive
same,outcome,[3],inactive
same,outcome,[7],inactive
same,outcome,[4],inactive
same,outcome,[5],inactive
same,outcome,[8],inactive
same,outcome,[6],inactive
Cc1nn(-c2cc(NS(C)(=O)=O)c(Cl)cc2Cl)c(=O)n1C(F)F,outcome,[1],inactive
same,outcome,[2],inactive
same,outcome,[3],inactive
same,outcome,[7],inactive
same,outcome,[4],inactive
same,outcome,[8],inactive
same,outcome,[6],inactive
FC(F)C(F)(F)OCC(Cn1cncn1)c1ccc(Cl)cc1Cl (stereo not drawn),AC50,[1],11.7 µM (active)
same,AC50,[2],47 µM (active)
same,AC50,[3],26.1 µM (active)
same,AC50,[7],48.5 µM (active)
same,AC50,[4],46.6 µM (active)
same,AC50,[5],49.2 µM (active)
same,AC50,[8],49.6 µM (active)
same,AC50,[6],17.2 µM (active)
CCCCSP(=O)(SCCCC)SCCCC,outcome,[2],inactive
same,outcome,[3],inactive
same,outcome,[7],inactive
same,outcome,[4],inactive
same,outcome,[5],inactive
same,outcome,[8],inactive
same,outcome,[6],inactive
Nc1nc(N)nc(NC2CC2)n1,outcome,[1],inactive
same,outcome,[2],inactive
same,outcome,[7],inactive
same,outcome,[4],inactive
same,outcome,[5],inactive
same,outcome,[8],inactive
same,outcome,[6],inactive
CN1COCN(Cc2cnc(Cl)s2)C1=N[N+](=O)[O-],outcome,[1],inactive
same,outcome,[2],inactive
same,outcome,[3],inactive
same,outcome,[4],inactive
same,outcome,[8],inactive
same,outcome,[6],inactive
